# Assays:
# Experiment in all cases: DAPPL (digital affinity profiling via proximity ligation, sequencing); 10 mM Tris-HCl pH 7.5, 50 mM NaCl, 1 mM DTT, 4% glycerol, room temperature, 30 min; GST-TFs on glutathione beads, 16-mer random dsDNA library, 0.1% formaldehyde crosslink after washing; high values mean tight binding
# Details in all cases: protein: recombinant; tags: N-terminal GST; dsDNA, one strand shown
# FLI1 = biological target: T1, FLI1 (Homo sapiens, UniProt Q01543 1-452)
# T1 sequence: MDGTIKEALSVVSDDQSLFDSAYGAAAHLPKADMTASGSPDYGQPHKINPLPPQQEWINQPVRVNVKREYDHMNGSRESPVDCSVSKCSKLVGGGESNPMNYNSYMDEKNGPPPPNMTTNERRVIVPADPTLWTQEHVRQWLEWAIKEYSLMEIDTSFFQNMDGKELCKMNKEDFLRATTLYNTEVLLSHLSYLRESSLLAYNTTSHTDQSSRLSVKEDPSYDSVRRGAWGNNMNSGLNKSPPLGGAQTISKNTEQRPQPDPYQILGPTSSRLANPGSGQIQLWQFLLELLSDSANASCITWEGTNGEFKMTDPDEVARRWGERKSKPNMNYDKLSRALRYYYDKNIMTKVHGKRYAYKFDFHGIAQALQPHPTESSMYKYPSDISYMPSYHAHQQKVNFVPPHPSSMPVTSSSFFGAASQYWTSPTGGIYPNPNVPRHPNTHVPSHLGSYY
# Outline: (§1)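 Human transcription factors carrying a GST fusion were produced in yeast, bound to glutathione beads, tagged with DNA barcodes and pooled together with a tag-only sample. Each pool was held with 200 nmole of a random double-stranded 16-mer DNA library in Tris/NaCl/DTT/glycerol buffer for 30 min at room temperature, then washed, crosslinked in 0.1% formaldehyde, proximity-ligated with BsaI/T4 ligase (1 h, 37 °C), PCR-amplified and sequenced on an Illumina NextSeq500. Binding signal is the read frequency of each hexamer for a given factor divided by its frequency in the tag-only sample.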
# ELK1 = biological target: T2, ELK1 (Homo sapiens, UniProt P19419 1-428)
# T2 sequence: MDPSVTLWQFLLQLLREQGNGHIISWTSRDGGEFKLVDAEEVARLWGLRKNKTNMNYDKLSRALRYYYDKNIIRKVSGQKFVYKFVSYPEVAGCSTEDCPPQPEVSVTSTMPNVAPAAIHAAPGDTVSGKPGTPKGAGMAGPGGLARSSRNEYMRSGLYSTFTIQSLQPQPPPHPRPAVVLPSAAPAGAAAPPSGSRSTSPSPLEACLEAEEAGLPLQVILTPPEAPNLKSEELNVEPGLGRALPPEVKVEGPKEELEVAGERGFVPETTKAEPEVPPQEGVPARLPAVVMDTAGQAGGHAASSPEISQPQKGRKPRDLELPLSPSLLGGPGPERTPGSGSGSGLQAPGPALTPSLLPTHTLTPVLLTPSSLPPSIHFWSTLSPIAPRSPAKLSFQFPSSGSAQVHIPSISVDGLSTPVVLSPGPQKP
# Outline: as §1
# GABPA = biological target: T3, GABPA (Homo sapiens, UniProt Q06546 1-454)
# T3 sequence: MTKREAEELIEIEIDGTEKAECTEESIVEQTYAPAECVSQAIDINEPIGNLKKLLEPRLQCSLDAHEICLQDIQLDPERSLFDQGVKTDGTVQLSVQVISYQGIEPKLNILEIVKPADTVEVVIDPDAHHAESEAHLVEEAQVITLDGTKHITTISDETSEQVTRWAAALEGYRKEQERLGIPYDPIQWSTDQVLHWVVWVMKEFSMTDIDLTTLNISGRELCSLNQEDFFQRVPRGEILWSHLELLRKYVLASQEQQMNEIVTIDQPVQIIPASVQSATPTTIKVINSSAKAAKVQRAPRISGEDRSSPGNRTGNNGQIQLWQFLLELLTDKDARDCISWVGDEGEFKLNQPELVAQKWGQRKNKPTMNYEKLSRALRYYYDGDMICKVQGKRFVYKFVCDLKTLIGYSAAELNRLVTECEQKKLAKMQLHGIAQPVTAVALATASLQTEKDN
# Outline: as §1
# ERG = biological target: T4, ERG (Homo sapiens, UniProt P11308 1-479)
# T4 sequence: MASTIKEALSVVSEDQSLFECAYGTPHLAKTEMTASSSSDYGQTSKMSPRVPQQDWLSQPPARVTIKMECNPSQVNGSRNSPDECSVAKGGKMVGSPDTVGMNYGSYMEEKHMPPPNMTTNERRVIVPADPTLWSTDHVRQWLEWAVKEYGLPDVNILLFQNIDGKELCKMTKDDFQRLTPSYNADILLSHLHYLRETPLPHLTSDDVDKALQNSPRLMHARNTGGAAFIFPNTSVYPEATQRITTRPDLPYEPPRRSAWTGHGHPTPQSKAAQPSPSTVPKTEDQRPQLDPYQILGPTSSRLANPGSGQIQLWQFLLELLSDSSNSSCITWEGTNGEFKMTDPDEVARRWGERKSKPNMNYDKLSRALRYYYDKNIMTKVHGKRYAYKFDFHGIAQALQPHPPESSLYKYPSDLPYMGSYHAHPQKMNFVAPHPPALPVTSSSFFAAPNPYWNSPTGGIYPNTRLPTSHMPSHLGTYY
# Outline: as §1
# ELF1 = ELF1 (Homo sapiens, UniProt P32519 1-619)
# Chain of ELF1 (P32519 whole entry): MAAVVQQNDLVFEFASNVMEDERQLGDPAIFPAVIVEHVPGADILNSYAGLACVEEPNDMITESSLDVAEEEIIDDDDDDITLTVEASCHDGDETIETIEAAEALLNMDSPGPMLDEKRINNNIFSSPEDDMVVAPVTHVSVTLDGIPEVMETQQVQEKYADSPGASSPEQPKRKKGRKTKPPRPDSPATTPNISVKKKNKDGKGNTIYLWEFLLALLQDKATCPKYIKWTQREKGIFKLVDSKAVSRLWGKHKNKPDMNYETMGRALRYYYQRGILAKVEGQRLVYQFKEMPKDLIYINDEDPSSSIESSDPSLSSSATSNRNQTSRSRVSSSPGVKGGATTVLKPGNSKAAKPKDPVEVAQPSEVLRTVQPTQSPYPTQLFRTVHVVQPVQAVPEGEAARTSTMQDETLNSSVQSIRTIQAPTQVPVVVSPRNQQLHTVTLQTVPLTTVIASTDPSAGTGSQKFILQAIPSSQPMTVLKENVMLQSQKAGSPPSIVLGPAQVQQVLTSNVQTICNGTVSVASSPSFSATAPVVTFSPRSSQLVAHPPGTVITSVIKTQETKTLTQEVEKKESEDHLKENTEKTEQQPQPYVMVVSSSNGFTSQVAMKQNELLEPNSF
# Outline: as §1
# EHF = biological target: T5, EHF (Homo sapiens, UniProt Q9NZC4 1-300)
# T5 sequence: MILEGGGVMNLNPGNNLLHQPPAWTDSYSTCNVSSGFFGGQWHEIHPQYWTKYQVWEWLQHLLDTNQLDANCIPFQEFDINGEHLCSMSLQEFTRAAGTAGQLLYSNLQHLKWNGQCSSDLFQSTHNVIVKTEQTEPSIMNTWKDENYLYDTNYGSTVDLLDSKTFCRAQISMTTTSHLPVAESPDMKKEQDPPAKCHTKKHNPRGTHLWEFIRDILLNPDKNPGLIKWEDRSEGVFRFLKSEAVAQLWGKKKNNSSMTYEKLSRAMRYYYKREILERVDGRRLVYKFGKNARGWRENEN
# Outline: as §1
# SPI1 = SPI1 (Homo sapiens, UniProt P17947 1-270)
# Outline: as §1
# SPIB = SPIB (Homo sapiens, UniProt Q01892 1-262)
# Chain of SPIB (Q01892 whole entry): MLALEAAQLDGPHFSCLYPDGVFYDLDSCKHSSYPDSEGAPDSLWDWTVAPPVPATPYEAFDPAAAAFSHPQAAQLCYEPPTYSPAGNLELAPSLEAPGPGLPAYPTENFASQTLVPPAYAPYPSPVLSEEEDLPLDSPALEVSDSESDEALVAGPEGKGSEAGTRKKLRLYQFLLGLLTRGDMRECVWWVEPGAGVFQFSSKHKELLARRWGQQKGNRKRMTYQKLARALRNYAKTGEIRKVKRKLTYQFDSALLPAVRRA
# Outline: as §1
# ELK3 = biological target: T6, ELK3 (Homo sapiens, UniProt P41970 1-407)
# T6 sequence: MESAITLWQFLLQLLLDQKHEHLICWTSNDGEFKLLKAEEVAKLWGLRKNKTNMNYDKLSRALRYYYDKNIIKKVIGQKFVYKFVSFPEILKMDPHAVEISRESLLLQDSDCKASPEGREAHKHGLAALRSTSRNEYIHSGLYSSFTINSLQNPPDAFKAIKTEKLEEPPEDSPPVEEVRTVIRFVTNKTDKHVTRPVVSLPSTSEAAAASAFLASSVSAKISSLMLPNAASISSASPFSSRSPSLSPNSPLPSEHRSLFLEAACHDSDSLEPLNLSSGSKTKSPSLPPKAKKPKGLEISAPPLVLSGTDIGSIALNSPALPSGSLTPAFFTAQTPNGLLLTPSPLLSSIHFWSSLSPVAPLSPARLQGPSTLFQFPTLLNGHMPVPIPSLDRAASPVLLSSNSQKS
# Outline: as §1
Sequence,binding signal (FLI1),binding signal (ELK1),binding signal (GABPA),binding signal (ERG),binding signal (ELF1),binding signal (EHF),binding signal (SPI1),binding signal (SPIB),binding signal (ELK3)
AATAGG,"1.15 fold enrichment (6-mer frequency, TF over GST control)","1.11 fold enrichment (6-mer frequency, TF over GST control)","1.15 fold enrichment (6-mer frequency, TF over GST control)","1.2 fold enrichment (6-mer frequency, TF over GST control)","1.08 fold enrichment (6-mer frequency, TF over GST control)","1.27 fold enrichment (6-mer frequency, TF over GST control)","1.37 fold enrichment (6-mer frequency, TF over GST control)","1.22 fold enrichment (6-mer frequency, TF over GST control)","1.14 fold enrichment (6-mer frequency, TF over GST control)"
GCCTAT,"1.18 fold enrichment (6-mer frequency, TF over GST control)","1.3 fold enrichment (6-mer frequency, TF over GST control)","1.21 fold enrichment (6-mer frequency, TF over GST control)","1.23 fold enrichment (6-mer frequency, TF over GST control)","1.39 fold enrichment (6-mer frequency, TF over GST control)","1.17 fold enrichment (6-mer frequency, TF over GST control)","1.13 fold enrichment (6-mer frequency, TF over GST control)","1.21 fold enrichment (6-mer frequency, TF over GST control)","1.27 fold enrichment (6-mer frequency, TF over GST control)"
ACCACT,"1.28 fold enrichment (6-mer frequency, TF over GST control)","1.22 fold enrichment (6-mer frequency, TF over GST control)","1.35 fold enrichment (6-mer frequency, TF over GST control)","1.27 fold enrichment (6-mer frequency, TF over GST control)","1.31 fold enrichment (6-mer frequency, TF over GST control)","1.25 fold enrichment (6-mer frequency, TF over GST control)","1.38 fold enrichment (6-mer frequency, TF over GST control)","1.19 fold enrichment (6-mer frequency, TF over GST control)","1.21 fold enrichment (6-mer frequency, TF over GST control)"
TTTGGC,"1.33 fold enrichment (6-mer frequency, TF over GST control)","1.27 fold enrichment (6-mer frequency, TF over GST control)","1.25 fold enrichment (6-mer frequency, TF over GST control)","1.12 fold enrichment (6-mer frequency, TF over GST control)","1.27 fold enrichment (6-mer frequency, TF over GST control)","1.2 fold enrichment (6-mer frequency, TF over GST control)","1.22 fold enrichment (6-mer frequency, TF over GST control)","1.29 fold enrichment (6-mer frequency, TF over GST control)","1.1 fold enrichment (6-mer frequency, TF over GST control)"
GTGCTA,"1.11 fold enrichment (6-mer frequency, TF over GST control)","1.09 fold enrichment (6-mer frequency, TF over GST control)","1.04 fold enrichment (6-mer frequency, TF over GST control)","1.09 fold enrichment (6-mer frequency, TF over GST control)","1.12 fold enrichment (6-mer frequency, TF over GST control)","1.03 fold enrichment (6-mer frequency, TF over GST control)","1.25 fold enrichment (6-mer frequency, TF over GST control)","1.1 fold enrichment (6-mer frequency, TF over GST control)","1.14 fold enrichment (6-mer frequency, TF over GST control)"
TGGTAC,"1.18 fold enrichment (6-mer frequency, TF over GST control)","1.23 fold enrichment (6-mer frequency, TF over GST control)","1.13 fold enrichment (6-mer frequency, TF over GST control)","1.15 fold enrichment (6-mer frequency, TF over GST control)","1.17 fold enrichment (6-mer frequency, TF over GST control)","1.13 fold enrichment (6-mer frequency, TF over GST control)","1.12 fold enrichment (6-mer frequency, TF over GST control)","1.27 fold enrichment (6-mer frequency, TF over GST control)","1.07 fold enrichment (6-mer frequency, TF over GST control)"
CGTCTA,"1.15 fold enrichment (6-mer frequency, TF over GST control)","1.26 fold enrichment (6-mer frequency, TF over GST control)","1.31 fold enrichment (6-mer frequency, TF over GST control)","1.37 fold enrichment (6-mer frequency, TF over GST control)","1.31 fold enrichment (6-mer frequency, TF over GST control)","1.27 fold enrichment (6-mer frequency, TF over GST control)","1.25 fold enrichment (6-mer frequency, TF over GST control)","1.37 fold enrichment (6-mer frequency, TF over GST control)","1.25 fold enrichment (6-mer frequency, TF over GST control)"
ACCCGG,"1.62 fold enrichment (6-mer frequency, TF over GST control)","1.67 fold enrichment (6-mer frequency, TF over GST control)","1.62 fold enrichment (6-mer frequency, TF over GST control)","1.84 fold enrichment (6-mer frequency, TF over GST control)","1.75 fold enrichment (6-mer frequency, TF over GST control)","1.96 fold enrichment (6-mer frequency, TF over GST control)","1.54 fold enrichment (6-mer frequency, TF over GST control)","1.77 fold enrichment (6-mer frequency, TF over GST control)","1.71 fold enrichment (6-mer frequency, TF over GST control)"

# — publication PMC7862700, “An all-to-all approach to the identification of sequence-specific readers for epigenetic DNA modifications on cytosine”
